Results filed as inconclusive are left out. Activity calls are given as the source filed them. Unless noted, calls come from the whole dose curve; as a rule, active = well fitted curve in the direction sought with a large enough effect; inconclusive = small, poorly fitted or top-dose-only effect, or another doubt; inactive = no such curve, though single readings can be large; an effect the other way counts as inactive or inconclusive.
How the values were obtained:
[1] = qHTS assay for small molecule activators of the p53 signaling pathway (AID 651743; active = well fitted activation curve with a large enough effect in the signal ratio, not every such curve was filed as active; the % refers to the signal ratio; note: % of control where 0% means no effect); details: HCT-116 p53RE-bla, beta-lactamase FRET ratio, 16 h; activation: hits give high values
Method in brief: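 p53RE-bla HCT-116 cells carrying a beta-lactamase reporter under p53 response elements were exposed to compounds for 16 hours at 37 C. Reporter activity read as fluorescence after 2 hours at room temperature with LiveBLAzer B/G FRET substrate.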

[2] = qHTS assay for environmental chemicals that activate the Aryl hydrocarbon Receptor (AhR) signaling pathway (AID 651777); details: 1A2-DRE human hepatoma cells, luciferase, 24 h; activation: hits give high values; note: % of control where 0% means no effect; nearly all actives have a fitted effect of over 15% in size
Method in brief: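 Stable CYP1A2 promoter/DRE-luciferase human hepatoma line treated 24 hr; One-Glo luminescence, 30 min RT.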

[3] = target: Peroxisome proliferator-activated receptor alpha (Homo sapiens) (UniProt Q07869); experiment: qHTS assay for small molecule agonists of the peroxisome proliferator-activated receptor alpha (PPARalpha) signaling pathway (AID 651778); details: PathHunter PPARalpha complementation, chemiluminescence, 6 h; hits give high values; note: % of control where 0% means no effect
Method in brief: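 Enzyme-fragment complementation assay in which ligand-bound PPARalpha translocates and forms an active enzyme that generates chemiluminescence. Cells were plated overnight, exposed to compound for 6 hr at 37 C, and then given detection reagent for 60 min at room temperature.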

[4] = qHTS assay for small molecule agonists of the antioxidant response element (ARE) signaling pathway measured by Nrf2-dependant transcriptional activity (AID 720636; active = well fitted curve in the direction sought with a large enough effect in the repeat runs; an effect the other way counts as inactive or inconclusive;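 note: HepG2 cells with an ARE-driven luciferase reporter; % of control where 0% means no effect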)
Method in brief: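 Reporter gene assay, HepG2 ARE-luc: 16 hr compound, 37 C, 5% CO2; read-out luciferase luminescence.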

[5] = qHTS assay for small molecule agonists of the antioxidant response element (ARE) signaling pathway measured by Nrf2-dependant transcriptional activity - cell viability counter screen (AID 720653; active = well fitted curve in the direction sought with a large enough effect in the repeat runs; an effect the other way counts as inactive or inconclusive; note: % is set by controls: 0 for no effect and ±100 for the full control effect); details: ARE-bla HepG2 viability, CellTiter-Glo ATP luminescence, 16 h; max response: hits give low values
Method in brief: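 ARE-bla HepG2 cells treated with compounds for 16 h at 37C; this counter screen measures viability as intracellular ATP by CellTiter-Glo luminescence after 30 min at room temperature.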

[6] = qHTS Assay for Identifying Gametocytocidal Compounds (AID 743244);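 note: % is set by controls: 0 for no effect and ±100 for the full control effect; actives lower the fluorescent signal which means gametocytes are killed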; details: P. falciparum 3D7 stage III-V gametocytes, alamarBlue, 72 h; max response: hits give low values
Method in brief: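 Using 20,000 stage III–V 3D7 gametocytes per well, compounds were incubated 72 h under 37 °C/5% CO2. Viability was then assessed by 24 h alamarBlue reduction, measured fluorometrically at 525/598 nm.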

[7] = qHTS assay for cell viability of HEK293 cells (AID 743288); details: ATP luminescence (CellTiter-Glo), 18 h; max response: hits give low values; note: % is set by controls: 0 for no effect and ±100 for the full control effect; nearly all actives have a fitted effect of over 50% in size
Method in brief: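 Parental HEK293 cells were seeded at 2,000 cells/well, rested at least 5 h at 37 C, then exposed to compounds in DMSO for 18 h at 37 C. Viability was read as ATP-dependent luciferase luminescence after 30 min at room temperature.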

[8] = qHTS assay for cell viability of the p53RE-bla HCT-116 cell line (AID 743292); note: % is set by controls: 0 for no effect and ±100 for the full control effect; nearly all actives have a fitted effect of over 55% in size
Method in brief: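 Readout: CellTiter-Glo luminescence after 30 min RT. Treatment: compounds in DMSO, 16 h, 37 C. Cells: CellSensor p53RE-bla HCT-116, 4,000/well, preincubated 5 h.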

[9] = P-glycoprotein substrates identified in KB-8-5-11 adenocarcinoma cell line, qHTS therapeutic library screen (AID 1346987); note: potency is the fitted concentration of half-maximal effect; nearly all actives have a fitted effect of over 65% in size
Method in brief: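 KB-8-5-11, a colchicine-selected P-gp-overexpressing KB-3-1 subline, was grown without colchicine for the assay. Cells were seeded at 500 cells/well, dosed in concentration-response and incubated 72 h at 37 degree C, 5% CO2. Viability was read by CellTiter-Glo luminescence.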

[10] = Drug repurposing screens with cells derived from glioblastoma tumor samples (AID 1345199); details: GBM patient neurospheres viability, ATP luminescence, 48 h; Potency: tumour line A; series mostly up to 45.9 µM; note: % is set by controls: 0 for no effect and ±100 for the full control effect; nearly all actives have a fitted effect of over 40% in size
Method in brief: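 Four patient lines of CD133+ GBM neurospheres were screened at several concentrations; hits were retested in those lines plus three slower-growing GBM lines, using 48-hour treatment and ATP-based viability.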

[11] = target: Nuclear receptor subfamily 1 group I member 2 (Rattus norvegicus) (UniProt Q9R1A7); experiment: qHTS assay for small molecule activators of the rat pregnane X receptor (rPXR) signaling pathway (AID 651751; call rule not given here; note: 0% is about no effect); details: rPXR reporter cells, luciferase (One-Glo), 24 h
[12] = qHTS assay for small molecule activators of the human pregnane X receptor (PXR) signaling pathway (AID 720659; call rule not given here; note: 0% is about no effect)
[13] = target: Alpha-galactosidase (Coffea arabica) (UniProt Q42656); experiment: Counterscreen for Glucocerebrosidase Inhibitors: qHTS Assay for Coffee Bean alpha-Galactosidase at pH 4.5 (AID 957);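 note: plate controls were enzyme alone for no effect and no enzyme for full effect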
Method in brief: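 Coffee bean enzyme (2 nM) with 80 uM 4-methylumbelliferyl alpha-D-galactopyranoside in 50 mM citric acid, 0.005% Tween-20, pH 4.5, 20 min at room temperature; compounds 0.7 nM–77 uM. Stopped at pH 10, fluorescence 365/440 nm; AC50 from Hill fits.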

[14] = target: Alpha-galactosidase (Coffea arabica) (UniProt Q42656); experiment: Counterscreen for Glucocerebrosidase Inhibitors: qHTS Assay for Coffee Bean alpha-Galactosidase at pH 5.9 (AID 998);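 note: plate controls were uninhibited enzyme for no effect and no-enzyme basal signal for full effect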
Method in brief: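 Green coffee bean enzyme (2 nM) with 4-methylumbelliferyl alpha-D-galactopyranoside (80 uM) in 50 mM citric acid, 0.005% Tween-20, pH 5.9, 20 min at room temperature; compounds 0.7 nM–77 uM. Stopped at pH 10, fluorescence Ex365/Em440; Hill-fit AC50.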

[15] = High Content Imaging Cell-Based qHTS for Inhibitors of the mTORC1 Signaling Pathway in MEF (Tsc2-/-, p53-/-) Cells (AID 2666);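 note: percent of cells scored positive for phospho-rpS6 Ser235/236 immunostaining by imaging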
Method in brief: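 Phospho-rpS6 (Ser235/236) immunofluorescence, normalized and scored as % positive cells using rapamycin and DMSO controls, was read in empty-vector Tsc2-/-, p53-/- MEFs after 24 h compound exposure at 37 C; propidium iodide counted cells.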

[16] = Validation screen for inhibitors of Lassa infection (AID 463096; calls by dose curve; note: % is set by controls: 0 for no effect and ±100 for the full control effect)
[17] = target: M-phase phosphoprotein 8 (Homo sapiens) (UniProt Q99549); experiment: qHTS Validation Assay for Inhibitors for MPP8 Chromodomain Interactions with Methylated Histone Tails (AID 488949);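 note: AlphaScreen signal from MPP8 chromodomain bound to biotinylated H3K9me3 peptide; top concentration of the series differs between compounds; % is set by controls: 0 for no effect and ±100 for the full control effect; nearly all actives have a fitted effect of over 55% in size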
Method in brief: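 MPP8 (50 nM) was preincubated with biotinylated H3(1-18)K9me3 peptide (50 nM) in PBS pH 7.4, 0.01% Tween-20 for 30 min at room temperature, then with compounds for 30 min; binding was detected by AlphaScreen.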

[18] = Inducers of the Endoplasmic Reticulum Stress Response (ERSR) in human glioma: Validation (AID 504836); note: 0% is about no effect
Method in brief: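 Stably transfected U87-MG glioma cells carrying a GRP78-based luciferase sensor; 16 h compound incubation. Luminescence end-point read 10 min after Bright-Glo addition at room temperature.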

[19] = target: Ubiquitin carboxyl-terminal hydrolase 1 (Homo sapiens) (UniProt O94782); experiment: Inhibitors of USP1/UAF1: Pilot qHTS (AID 504865);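 note: rhodamine fluorescence freed from ubiquitin-rhodamine substrate followed over time; top concentration of the series differs between compounds; % is set by controls: 0 for no effect and ±100 for the full control effect; nearly all actives have a fitted effect of over 35% in size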
Method in brief: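 USP1/UAF1 complex (1nM) preincubated with compound 15 min at room temperature, then Ub-Rho substrate (150nM final) added. Fluorescence read kinetically at 480/540 nm, 6 reads every 60 seconds. Buffer: 50mM HEPES pH 7.8, 0.5mM EDTA, 0.1 mg/ml BSA, 1mM TCEP, 0.01% Tween-20.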

[20] = HTS Assay for Allosteric Antagonists of the Human D2 Dopamine Receptor: Hit Validation in HTRF (AID 624455);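 note: stable D1 dopamine receptor cell line scored for blocking the D1 response; % is set by controls: 0 for no effect and ±100 for the full control effect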
Method in brief: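 Hit validation in cells stably expressing the D1 dopamine receptor, run in HTRF format. Compounds were tested for their ability to inhibit the D1-mediated response.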

[21] = target: Arylsulfatase A (Homo sapiens) (UniProt P15289); experiment: qHTS screen for enhancers of Arylsulfatase A (ASA1): LOPAC Validation Assay (AID 720538)
Method in brief: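 SV40-transformed skin fibroblasts from an MLD patient (ASA-I179S) were treated with compounds for 48h at 37 degree C, then lysed with 0.5mM pNCS final substrate for 14h at room temperature; NaOH stop, fluorescence read (Ex=525 nm; Em=598 nm).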

[22] = target: Parathyroid hormone/parathyroid hormone-related peptide receptor (Homo sapiens) (UniProt Q03431); experiment: qHTS for PTHR1 Agonists: Optimization Screen against the NCGC LOPAC library (AID 1347079);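 note: GloSensor cAMP luminescence in HEK-293 GP2 cells expressing human PTHR1 with IBMX; 0% is about no effect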
Method in brief: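 Agonist readout: GloSensor cAMP luminescence, read after 15 min at room temperature. HEK-293-derived GP2 line carries PTHR1; compounds tested as a titration for 1 hr at 37C in presence of IBMX. M-PTH (1-15) served as control.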

[23] = qHTS for Inhibitors of the Functional Ribonucleoprotein Complex (vRNP) of Lassa (LASV) Arenavirus: LASV Primary Screen - GLuc reporter signal (AID 1347082; calls by dose curve; tested in HEK293 reporter line; note: % is set by controls: 0 for no effect and ±100 for the full control effect; nearly all actives have a fitted effect of over 60% in size)
[24] = qHTS for Inhibitors of the Functional Ribonucleoprotein Complex (vRNP) of Lassa (LASV) Arenavirus: Viability assay - alamar blue signal for LASV Primary Screen (AID 1347083; calls by dose curve; tested in HEK293 reporter line; note: % is set by controls: 0 for no effect and ±100 for the full control effect; nearly all actives have a fitted effect of over 80% in size)
[25] = qHTS for Inhibitors of the Functional Ribonucleoprotein Complex (vRNP) of Lymphocytic Choriomeningitis Arenaviruses (LCMV): Viability assay - alamar blue signal for LCMV Primary Screen (AID 1347085; calls by dose curve; tested in HEK293 reporter line; note: % is set by controls: 0 for no effect and ±100 for the full control effect; nearly all actives have a fitted effect of over 80% in size)
[26] = target: Nucleoprotein (Lymphocytic choriomeningitis virus (strain Armstrong)) (UniProt P09992); experiment: qHTS for Inhibitors of the Functional Ribonucleoprotein Complex (vRNP) of Lymphocytic Choriomeningitis Arenaviruses (LCMV): LCMV Primary Screen - GLuc reporter signal (AID 1347086; calls by dose curve; note: % is set by controls: 0 for no effect and ±100 for the full control effect; nearly all actives have a fitted effect of over 70% in size)
Chain of Nucleoprotein (Lymphocytic choriomeningitis virus (strain Armstrong)) (P09992 whole entry, looked up): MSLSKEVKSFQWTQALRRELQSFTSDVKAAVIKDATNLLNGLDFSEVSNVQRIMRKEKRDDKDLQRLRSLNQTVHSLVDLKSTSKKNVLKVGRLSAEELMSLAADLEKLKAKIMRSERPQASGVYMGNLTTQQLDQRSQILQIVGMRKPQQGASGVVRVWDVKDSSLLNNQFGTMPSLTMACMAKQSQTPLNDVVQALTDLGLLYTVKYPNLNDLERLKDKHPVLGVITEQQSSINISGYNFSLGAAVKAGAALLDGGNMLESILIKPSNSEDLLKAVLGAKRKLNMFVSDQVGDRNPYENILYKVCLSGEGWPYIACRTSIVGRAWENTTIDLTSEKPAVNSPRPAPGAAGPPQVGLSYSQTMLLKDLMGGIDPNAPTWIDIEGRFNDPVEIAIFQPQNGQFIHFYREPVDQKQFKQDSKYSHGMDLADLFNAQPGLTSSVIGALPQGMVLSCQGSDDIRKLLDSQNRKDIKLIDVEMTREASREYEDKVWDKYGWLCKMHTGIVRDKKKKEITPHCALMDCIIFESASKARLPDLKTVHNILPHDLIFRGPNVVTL

Chain of Alpha-galactosidase (Coffea arabica) (Q42656 whole entry, looked up): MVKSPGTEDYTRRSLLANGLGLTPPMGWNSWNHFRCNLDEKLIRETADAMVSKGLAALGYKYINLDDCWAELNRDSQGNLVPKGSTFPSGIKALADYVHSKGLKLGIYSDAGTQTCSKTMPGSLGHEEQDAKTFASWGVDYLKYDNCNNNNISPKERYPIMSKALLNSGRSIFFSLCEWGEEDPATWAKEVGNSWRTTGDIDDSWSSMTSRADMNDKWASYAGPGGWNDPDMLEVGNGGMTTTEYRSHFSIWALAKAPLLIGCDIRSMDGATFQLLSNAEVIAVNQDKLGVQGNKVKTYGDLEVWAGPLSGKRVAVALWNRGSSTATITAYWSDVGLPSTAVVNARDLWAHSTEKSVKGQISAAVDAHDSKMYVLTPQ
Chain of Parathyroid hormone/parathyroid hormone-related peptide receptor (Homo sapiens) (Q03431 whole entry, looked up): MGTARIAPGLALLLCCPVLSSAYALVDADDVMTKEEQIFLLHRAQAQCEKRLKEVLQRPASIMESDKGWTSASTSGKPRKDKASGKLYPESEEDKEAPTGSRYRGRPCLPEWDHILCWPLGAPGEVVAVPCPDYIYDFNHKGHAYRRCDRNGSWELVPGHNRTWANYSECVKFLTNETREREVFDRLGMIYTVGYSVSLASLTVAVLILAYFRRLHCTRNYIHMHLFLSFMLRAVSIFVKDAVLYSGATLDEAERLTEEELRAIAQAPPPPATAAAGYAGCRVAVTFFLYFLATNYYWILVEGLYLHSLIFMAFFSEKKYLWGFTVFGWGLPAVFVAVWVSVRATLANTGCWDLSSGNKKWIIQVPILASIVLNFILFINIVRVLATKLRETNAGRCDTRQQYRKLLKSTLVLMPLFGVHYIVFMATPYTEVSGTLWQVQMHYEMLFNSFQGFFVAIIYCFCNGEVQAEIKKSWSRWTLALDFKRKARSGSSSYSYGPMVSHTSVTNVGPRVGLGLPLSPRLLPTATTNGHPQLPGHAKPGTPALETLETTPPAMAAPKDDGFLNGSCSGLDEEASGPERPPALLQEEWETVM
Chain of Ubiquitin carboxyl-terminal hydrolase 1 (Homo sapiens) (O94782 whole entry, looked up): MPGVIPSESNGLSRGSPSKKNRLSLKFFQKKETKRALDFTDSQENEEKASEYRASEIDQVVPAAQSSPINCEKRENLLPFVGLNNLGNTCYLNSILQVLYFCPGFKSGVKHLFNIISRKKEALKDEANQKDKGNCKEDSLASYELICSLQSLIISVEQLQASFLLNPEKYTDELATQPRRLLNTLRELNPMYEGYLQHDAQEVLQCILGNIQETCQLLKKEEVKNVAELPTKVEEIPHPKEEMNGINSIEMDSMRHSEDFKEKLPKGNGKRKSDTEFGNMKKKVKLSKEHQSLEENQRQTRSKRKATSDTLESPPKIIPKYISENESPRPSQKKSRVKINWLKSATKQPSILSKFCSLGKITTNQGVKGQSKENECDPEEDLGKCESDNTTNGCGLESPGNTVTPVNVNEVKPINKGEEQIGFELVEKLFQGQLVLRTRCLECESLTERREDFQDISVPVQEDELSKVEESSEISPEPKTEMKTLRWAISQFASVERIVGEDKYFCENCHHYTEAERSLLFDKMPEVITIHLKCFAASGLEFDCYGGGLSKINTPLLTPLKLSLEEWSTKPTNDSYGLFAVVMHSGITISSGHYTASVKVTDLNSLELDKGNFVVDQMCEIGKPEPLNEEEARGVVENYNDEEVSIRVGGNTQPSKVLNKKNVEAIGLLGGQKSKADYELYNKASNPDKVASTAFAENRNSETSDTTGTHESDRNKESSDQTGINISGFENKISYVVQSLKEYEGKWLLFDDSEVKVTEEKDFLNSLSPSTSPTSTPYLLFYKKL
Chain of Arylsulfatase A (Homo sapiens) (P15289 whole entry, looked up): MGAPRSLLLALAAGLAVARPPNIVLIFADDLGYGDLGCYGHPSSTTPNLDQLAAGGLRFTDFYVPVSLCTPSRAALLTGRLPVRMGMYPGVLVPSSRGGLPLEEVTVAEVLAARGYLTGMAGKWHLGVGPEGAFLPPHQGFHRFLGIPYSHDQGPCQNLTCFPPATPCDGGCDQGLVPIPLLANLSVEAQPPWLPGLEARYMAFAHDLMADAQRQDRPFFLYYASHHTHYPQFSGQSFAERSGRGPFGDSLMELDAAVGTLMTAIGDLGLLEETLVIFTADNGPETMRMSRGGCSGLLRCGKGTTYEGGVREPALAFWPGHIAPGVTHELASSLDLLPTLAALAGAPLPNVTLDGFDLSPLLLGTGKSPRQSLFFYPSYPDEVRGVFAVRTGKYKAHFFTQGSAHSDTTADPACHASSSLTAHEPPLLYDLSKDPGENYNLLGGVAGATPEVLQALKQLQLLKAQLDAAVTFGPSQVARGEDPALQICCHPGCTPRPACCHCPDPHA
Chain of M-phase phosphoprotein 8 (Homo sapiens) (Q99549 whole entry, looked up): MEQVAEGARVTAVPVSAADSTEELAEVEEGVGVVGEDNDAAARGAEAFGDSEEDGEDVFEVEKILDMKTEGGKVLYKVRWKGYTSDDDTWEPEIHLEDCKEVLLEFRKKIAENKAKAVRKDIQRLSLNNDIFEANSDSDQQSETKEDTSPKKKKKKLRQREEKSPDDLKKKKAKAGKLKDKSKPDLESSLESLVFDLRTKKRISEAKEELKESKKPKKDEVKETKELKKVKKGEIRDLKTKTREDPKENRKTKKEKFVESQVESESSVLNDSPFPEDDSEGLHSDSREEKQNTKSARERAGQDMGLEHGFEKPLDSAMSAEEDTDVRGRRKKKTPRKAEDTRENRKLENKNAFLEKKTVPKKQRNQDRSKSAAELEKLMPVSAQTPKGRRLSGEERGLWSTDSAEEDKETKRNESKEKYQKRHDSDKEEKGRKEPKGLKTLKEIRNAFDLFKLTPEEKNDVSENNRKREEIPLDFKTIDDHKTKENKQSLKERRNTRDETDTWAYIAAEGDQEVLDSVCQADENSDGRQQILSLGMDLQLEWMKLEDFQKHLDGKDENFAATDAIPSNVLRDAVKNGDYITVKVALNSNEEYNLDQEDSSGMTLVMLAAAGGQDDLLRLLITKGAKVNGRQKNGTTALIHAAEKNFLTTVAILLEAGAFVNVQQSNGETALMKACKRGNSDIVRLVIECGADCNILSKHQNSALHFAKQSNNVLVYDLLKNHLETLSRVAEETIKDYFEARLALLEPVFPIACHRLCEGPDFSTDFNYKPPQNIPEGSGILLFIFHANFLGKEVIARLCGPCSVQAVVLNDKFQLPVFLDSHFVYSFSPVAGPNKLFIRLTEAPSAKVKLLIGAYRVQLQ
Chain of Nuclear receptor subfamily 1 group I member 2 (Rattus norvegicus) (Q9R1A7 whole entry, looked up): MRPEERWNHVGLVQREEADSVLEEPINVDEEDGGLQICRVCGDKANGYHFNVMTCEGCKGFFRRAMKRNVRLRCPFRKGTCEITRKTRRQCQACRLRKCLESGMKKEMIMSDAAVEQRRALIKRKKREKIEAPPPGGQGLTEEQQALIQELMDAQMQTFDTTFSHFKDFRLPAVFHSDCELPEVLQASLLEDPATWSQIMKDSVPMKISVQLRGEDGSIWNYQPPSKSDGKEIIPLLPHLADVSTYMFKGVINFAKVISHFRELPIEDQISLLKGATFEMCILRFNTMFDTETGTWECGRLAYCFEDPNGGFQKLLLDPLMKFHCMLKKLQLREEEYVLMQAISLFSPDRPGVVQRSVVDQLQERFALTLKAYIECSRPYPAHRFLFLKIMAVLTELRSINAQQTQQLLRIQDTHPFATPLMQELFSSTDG
Chain of Peroxisome proliferator-activated receptor alpha (Homo sapiens) (Q07869 whole entry, looked up, the tested form may be a part): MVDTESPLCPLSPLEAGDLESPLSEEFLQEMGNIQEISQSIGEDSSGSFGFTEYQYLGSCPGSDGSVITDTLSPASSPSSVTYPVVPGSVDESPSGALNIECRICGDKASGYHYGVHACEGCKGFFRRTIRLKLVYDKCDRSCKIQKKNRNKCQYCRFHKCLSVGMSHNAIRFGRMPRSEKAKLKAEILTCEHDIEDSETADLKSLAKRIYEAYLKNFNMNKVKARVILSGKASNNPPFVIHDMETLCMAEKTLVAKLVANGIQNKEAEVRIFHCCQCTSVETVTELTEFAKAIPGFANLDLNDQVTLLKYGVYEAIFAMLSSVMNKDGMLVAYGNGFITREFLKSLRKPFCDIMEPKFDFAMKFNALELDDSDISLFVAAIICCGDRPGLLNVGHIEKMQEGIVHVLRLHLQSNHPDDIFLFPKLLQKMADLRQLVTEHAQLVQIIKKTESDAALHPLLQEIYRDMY

C[C@]12CC[C@H]3[C@@H](CCC4=CC(=O)CC[C@@]43C)[C@@H]1CC[C@H]2O
inactive: activation [1] 0.0688% | activation [2] -2.33% | max response [3] -2.25% | Potency [4] | max response [5] 1.08% | max response [6] -4.18% | max response [7] -7.89% | outcome [8] | Potency [10] | max response [11] 3.9% | outcome [12]
active: Potency [9] 2590 nM

C1CCc2nnnn2CC1
inactive: outcome [13] | outcome [14] | Potency [15] | Potency [16] | Potency [17] | outcome [18] | Potency [19] | outcome [20] | Potency [21] | outcome [22] | Potency [23] | Potency [24] | Potency [25] | Potency [26]

— PubChem BioAssay (NCATS)
